Reference: PMC5700166
Positions count from the first letter of the chain named.

How the values were obtained:
Assay in all cases: protein-binding microarray (PBM); PBM: ~300 nM protein, 6 mM HEPES pH 7.8, 80 mM KCl, 0.5 mM EDTA, 0.5 mM EGTA, 6% glycerol, 35 ng/ul poly-dIdC, 1% milk, 1 h, room temperature; Ap Aiptasia and Nv Nematostella (sea anemones) / Co Capsaspora / Aq Amphimedon (sponge) / Dm Drosophila / Hu human; RHD is the Rel homology domain; high values mean tight binding
Settings in all cases: dsDNA, one strand shown
GST-Ap-NF-kB RHD = target: T1, GST-Ap-NF-kB RHD (Exaiptasia pallida (Aiptasia), UniProt A0A913YAJ5 2-422)
T1 sequence: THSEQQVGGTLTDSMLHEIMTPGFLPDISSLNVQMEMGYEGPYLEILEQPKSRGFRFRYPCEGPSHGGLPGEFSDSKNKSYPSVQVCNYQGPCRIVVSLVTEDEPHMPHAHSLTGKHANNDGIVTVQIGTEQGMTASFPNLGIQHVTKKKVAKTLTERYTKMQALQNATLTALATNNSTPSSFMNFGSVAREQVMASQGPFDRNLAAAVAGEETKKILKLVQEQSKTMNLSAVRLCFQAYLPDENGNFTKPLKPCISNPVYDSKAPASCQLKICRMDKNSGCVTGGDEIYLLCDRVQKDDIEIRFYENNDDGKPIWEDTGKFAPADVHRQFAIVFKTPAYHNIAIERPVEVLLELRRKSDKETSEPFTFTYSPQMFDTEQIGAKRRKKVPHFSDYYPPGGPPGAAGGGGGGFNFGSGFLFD

[1] = target: T2, GST-Nv-NF-kB (Cys allele) (Nematostella vectensis, UniProt E5G601 2-411)
T2 sequence: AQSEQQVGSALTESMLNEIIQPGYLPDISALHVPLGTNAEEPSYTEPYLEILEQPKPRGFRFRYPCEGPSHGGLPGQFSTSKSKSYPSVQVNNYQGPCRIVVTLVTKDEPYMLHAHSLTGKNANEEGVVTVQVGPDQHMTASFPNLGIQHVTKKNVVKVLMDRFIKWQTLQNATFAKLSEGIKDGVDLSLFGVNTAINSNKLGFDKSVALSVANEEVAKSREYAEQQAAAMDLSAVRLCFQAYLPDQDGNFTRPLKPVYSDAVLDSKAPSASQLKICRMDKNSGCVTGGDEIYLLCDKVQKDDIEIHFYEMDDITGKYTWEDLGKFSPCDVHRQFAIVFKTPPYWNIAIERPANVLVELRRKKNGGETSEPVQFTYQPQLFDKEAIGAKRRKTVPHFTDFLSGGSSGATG

[2] = target: T3, GST-Nv-NF-kB (Ser allele) (Nematostella vectensis, UniProt A7UNT2 2-411)
T3 sequence: T2 sequence with Q21R, C66S, S207N, E215Q, V217A, E225K, A268E, D399E

GST-Co-NF-kB = target: T4, GST-Co-NF-kB (Capsaspora owczarzaki, UniProt F1ARL5 200-546)
T4 sequence: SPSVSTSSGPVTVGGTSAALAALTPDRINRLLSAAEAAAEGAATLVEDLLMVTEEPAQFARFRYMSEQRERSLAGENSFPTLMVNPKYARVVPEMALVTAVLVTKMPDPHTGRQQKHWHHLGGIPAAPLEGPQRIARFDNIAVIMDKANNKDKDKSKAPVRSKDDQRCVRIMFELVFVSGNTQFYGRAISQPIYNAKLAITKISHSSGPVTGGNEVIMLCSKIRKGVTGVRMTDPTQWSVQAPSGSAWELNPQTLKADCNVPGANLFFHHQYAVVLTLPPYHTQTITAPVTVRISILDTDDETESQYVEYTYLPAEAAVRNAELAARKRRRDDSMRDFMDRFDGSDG

GST-Dm-Relish = target: T5, GST-Dm-Relish (Drosophila melanogaster, UniProt Q94527 99-473)
T5 sequence: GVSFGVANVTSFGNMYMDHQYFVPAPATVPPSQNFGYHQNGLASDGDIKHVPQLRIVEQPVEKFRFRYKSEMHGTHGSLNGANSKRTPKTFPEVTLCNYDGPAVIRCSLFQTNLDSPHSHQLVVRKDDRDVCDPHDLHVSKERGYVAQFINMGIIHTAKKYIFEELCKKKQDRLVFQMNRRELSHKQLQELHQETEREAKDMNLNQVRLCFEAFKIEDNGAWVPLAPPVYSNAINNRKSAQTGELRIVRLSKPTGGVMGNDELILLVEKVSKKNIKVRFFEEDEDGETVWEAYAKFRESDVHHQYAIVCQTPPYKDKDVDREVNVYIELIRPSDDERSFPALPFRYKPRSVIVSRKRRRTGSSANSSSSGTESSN

GST-Aq-NF-kB = target: T6, GST-Aq-NF-kB (Amphimedon queenslandica, UniProt A9Y5G7 2-389)
T6 sequence: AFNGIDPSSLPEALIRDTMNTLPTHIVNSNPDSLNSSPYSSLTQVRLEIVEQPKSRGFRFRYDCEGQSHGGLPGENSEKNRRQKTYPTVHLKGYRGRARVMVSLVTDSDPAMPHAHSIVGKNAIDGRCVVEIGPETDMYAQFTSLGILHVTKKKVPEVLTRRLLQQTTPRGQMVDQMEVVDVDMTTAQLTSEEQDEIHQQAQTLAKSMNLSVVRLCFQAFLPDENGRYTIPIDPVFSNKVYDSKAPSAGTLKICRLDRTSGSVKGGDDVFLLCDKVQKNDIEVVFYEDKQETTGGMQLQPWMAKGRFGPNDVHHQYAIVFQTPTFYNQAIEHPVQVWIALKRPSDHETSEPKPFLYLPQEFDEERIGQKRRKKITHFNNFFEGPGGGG

GST-Hu-p50 = GST-Hu-p50 (Homo sapiens, UniProt P19838 7-356)
GST-Hu-p50, sequence (P19838 7-356): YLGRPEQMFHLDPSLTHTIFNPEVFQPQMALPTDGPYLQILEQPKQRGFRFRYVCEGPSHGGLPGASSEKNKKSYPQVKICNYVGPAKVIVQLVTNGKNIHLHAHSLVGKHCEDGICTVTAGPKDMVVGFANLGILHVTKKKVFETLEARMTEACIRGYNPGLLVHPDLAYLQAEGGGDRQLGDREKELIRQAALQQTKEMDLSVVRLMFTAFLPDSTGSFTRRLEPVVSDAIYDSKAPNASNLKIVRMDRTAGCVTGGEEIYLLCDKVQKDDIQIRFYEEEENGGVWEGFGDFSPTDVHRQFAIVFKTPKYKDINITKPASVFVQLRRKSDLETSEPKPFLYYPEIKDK

Row | Sequence | binding signal (GST-Ap-NF-kB RHD) [z-score] | binding signal [1] [z-score] | binding signal [2] [z-score] | binding signal (GST-Co-NF-kB) [z-score] | binding signal (GST-Dm-Relish) [z-score] | binding signal (GST-Aq-NF-kB) [z-score] | binding signal (GST-Hu-p50) [z-score]
1 | CCGATTAACATCAGAGATTTCCCTGATGTTAATCGGGTCTTGATTCGCTTGACGCTGCTG | 3.94 | 5.69 | 6.13 | 3.92 | 2.1 | 5.48 | 4.51
2 | CCGATTAACATCACCCGGGAAACTGATGTTAATCGGGTCTTGATTCGCTTGACGCTGCTG | 2.48 | 2.39 | 3.08 | 4.78 | 1.11 | 2.32 | 1.81
3 | CCGATTAACATCAAAAATACCCTTGATGTTAATCGGGTCTTGATTCGCTTGACGCTGCTG | 5.7 | 9.05 | 7.74 | 1.68 | 7.04 | 7.5 | 6.41
4 | CCGATTAACATCAATTCCCCAGGTGATGTTAATCGGGTCTTGATTCGCTTGACGCTGCTG | 5.33 | 5.44 | 6.65 | 6.18 | 2.37 | 3.8 | 4.94
5 | CCGATTAACATCAAAGTTCCCCCTGATGTTAATCGGGTCTTGATTCGCTTGACGCTGCTG | 8.84 | 8.65 | 9.29 | 11.3 | 8.65 | 7.49 | 6.75
6 | CCGATTAACATCAAGGGGAAAAATGATGTTAATCGGGTCTTGATTCGCTTGACGCTGCTG | 6.62 | 8.51 | 11 | 9.12 | 4.24 | 6.11 | 6.67
7 | CCGATTAACATCACGGAAATCCCTGATGTTAATCGGGTCTTGATTCGCTTGACGCTGCTG | 4.3 | 3.8 | 2.78 | 1.09 | 6.96 | 6.11 | 3.58
8 | CCGATTAACATCAAGGGGATCCCTGATGTTAATCGGGTCTTGATTCGCTTGACGCTGCTG | 9.22 | 6.41 | 7.34 | 3.82 | 10.3 | 6.69 | 5.5
9 | CCGATTAACATCAAGGAATCCCCTGATGTTAATCGGGTCTTGATTCGCTTGACGCTGCTG | 9.79 | 9.72 | 10.4 | 3.63 | 10.1 | 7.6 | 7.1
10 | CCGATTAACATCAGCAATCCCCCTGATGTTAATCGGGTCTTGATTCGCTTGACGCTGCTG | 7.85 | 6.26 | 6.95 | 4.31 | 5.79 | 5.16 | 6.73
11 | CCGATTAACATCAAGGGGGAGATTGATGTTAATCGGGTCTTGATTCGCTTGACGCTGCTG | 6.99 | 6.09 | 7.57 | 7.21 | 3.01 | 5.27 | 7.18
